13 molecules from PubChem BioAssay (NCATS) can be followed below.

Records with an inconclusive call do not appear. Entries that show only a call come without a potency. Values without a mark were called inactive. For part of these data: Potency and affinity values are given separately. Activity calls are given as the source filed them. Unless noted, no rule for the calls is given here.

The first assay in a line: qHTS assay for cell viability of the p53RE-bla HCT-116 cell line (AID 743292; active = well fitted cell-killing curve with a large enough effect; also: nearly all actives have a fitted effect of over 55% in size). The settings on record: p53RE-bla HCT-116 viability, ATP luminescence, 16 h; series mostly up to 95 µM; activity change, negative = cytotoxicity: at the top concentration. Summed up:
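Compound-exposed HCT-116 (p53RE-bla) cells, 4,000 per well, were kept 16 h at 37 C following a 5 h preincubation. Cell number was estimated from total ATP by CellTiter-Glo luminescence read after 30 min at room temperature.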
For orientation: qHTS replaces the single test concentration by a dilution series.
Regarding `O=[N+]([O-])c1c2ccccc2cc2ccccc12`, the “activity change, negative = cytotoxicity” value is -2.25%. Consider `COCCOCCO`, for which the Potency result is “inactive”.

For `O=C(O)COc1ccccc1`, the “activity change, negative = cytotoxicity” value was -9.57%. Take `O=C(O)C(Cl)Cl`: the Potency entry was “inactive”.

Consider `O=C(O)c1cc(Oc2ccc(C(F)(F)F)cc2Cl)ccc1[N+](=O)[O-]`, for which the “activity change, negative = cytotoxicity” value is -7.69%. Turning to `Clc1cnc(Oc2ccc(Oc3ncc(Cl)cc3Cl)cc2)c(Cl)c1`, the “activity change, negative = cytotoxicity” value is -3.44%.

Assay in another assay: not given
The settings on record: Ebola virus entry assay, green channel fluorescence.
As for `Cc1ccc(Cl)c(O)c1`, the call was inactive. `O=[N+]([O-])c1c2ccccc2cc2ccccc12`: the call was inactive. On to `CC(C)(C)NC[C@H](O)c1ccc(O)cc1Cl`, for which the outcome was inactive. As to `COC(=O)c1cncn1C(C)c1ccccc1` (stereo not drawn), the outcome was inactive. In the case of `CN[C@@H](C)[C@H](O)c1ccccc1`, the molecule was classed as inactive. For `O=C1C(I)=CC(=C(c2cc(I)c(O)c(I)c2)c2ccccc2C(=O)O)C=C1I`, the molecule was classed as inactive. Regarding `COCCOCCO`, the call was inactive. Consider `CCC1(CCC(C)C)C(=O)NC(=O)NC1=O`, for which the result was inactive.

Regarding `O=C(O)COc1ccccc1`, the outcome was inactive.

For `O=C(O)C(Cl)Cl`, the outcome was inactive.

`S=C(SSC(=S)N1CCCCC1)N1CCCCC1`: the molecule was called inactive. For the molecule `O=C(O)c1cc(Oc2ccc(C(F)(F)F)cc2Cl)ccc1[N+](=O)[O-]`, the result was inactive.
